For 35 compounds, growth results are on record in PubChem BioAssay (NCI).

SMILES strings stand for the structures. This is part of a sample that, as a whole, favours compounds with a hit. Of some 83,000 tested, about 20% had one in any assay.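 Cells were grown in 96-well plates and exposed to the test compound at a single concentration for 48 hours; results are reported as percent growth, with values below 10 considered active.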 Active and inactive are the calls of the source.

The assay concerns UO-31 renal. The experiment in a line: NCI-60 one-dose screen, 48 h (100 = growth as untreated, 0 = no growth, -100 = all killed). The note with it: 10 µM unless noted.
As to `C[n+]1ccc(CCc2c[nH]c3ccccc23)cc1`, the growth was 76.7% (inactive). With `O=C(CI)NC(=O)NC(=O)NCc1ccccc1` the figure was -20.6% (active); with `O=C1/C=C/[C@@H](O)[C@@H]2C[C@@H](O)C[C@H]2/C=C/CCC[C@@H](O)CCO1`, 108% (inactive); with `CC/C=C\C[C@H](O)C/C=C1/C(=O)C=C[C@@H]1C/C=C\CCCC(=O)O`, 74.3% (inactive). As for `CCCCNC(=O)c1cc([N+](=O)[O-])cc(C2CCCCC2)c1O`, the growth was 24.8% (inactive). With `CC(=C(c1ccc(OCCN2CCCCC2)cc1)c1ccc(OCCN2CCCCC2)cc1)c1ccc(Cl)cc1` the figure was -96% (active). Regarding `S=C(c1ccc2c(c1)OCO2)N1CCN(c2cccc(Cl)c2)CC1`, the growth was 57.4% (inactive). Take `COc1ccc(/C(C)=C(/c2ccc(OCCCN(C)C)cc2)c2ccc(OC(=O)c3ccccc3)cc2)cc1`: the growth was 45.1% (inactive).

Consider `Cc1c(CC(=S)N2CCOCC2)nnn1-c1cccc(C(F)(F)F)c1`, for which the growth is 82.9% (inactive). Regarding `COc1cccc(/C=C/C(=O)c2cc3c(N)c(C(=O)Nc4cccc5ccccc45)sc3nc2C)c1`, the growth is 16.9% (inactive). Under `COc1cc(OC)c2sc(-c3ccc(-n4cncc4-c4cc(OC)c(OC)c(OC)c4)cc3)nc2c1` stands 41% (inactive); under `COC(=O)C(Cc1ccccc1)NC(=O)c1ccc(NC(=O)c2[nH]c(C)c(Cl)c2Cl)c(OC(C)C)c1` (stereo not given), 94.8% (inactive). Under `O=C(N/N=C\c1cccc([N+](=O)[O-])c1)N/N=C/c1cccc([N+](=O)[O-])c1` stands 86.8% (inactive).

Consider `COc1ccccc1N(C(C)=O)C1=C(Cl)C(=O)c2ccccc2C1=O`, for which the growth is 11.4% (inactive).

For the compound `COc1cccc(CNc2c3ccccc3nc3ccccc23)c1`, the growth was 27% (inactive). Consider `NC1(CO)COC(c2ccccc2)OC1` (stereo not given), for which the growth is 87.6% (inactive). In the case of `CO[C@H](C(=O)[C@@H](O)[C@@H](C)O)[C@@H]1Cc2cc3cc(O[C@H]4C[C@@H](O[C@H]5C[C@@H](O)[C@H](O)C(C)O5)[C@H](O)C(C)(O)O4)cc(O)c3c(O)c2C(=O)[C@H]1O[C@H]1C[C@@H](O[C@H]2C[C@@H](O[C@H]3C[C@@H](OC)[C@H](O)C(C)O3)[C@@H](O)C(C)O2)[C@H](O)C(C)O1` (stereo not given in full), the growth is 41.7% (inactive). As for `N#Cc1c(-c2ccccc2)nc(SCC(O)CN2CCOCC2)nc1N1CCOCC1` (stereo not given), the growth is 41.7% (inactive). Consider `COc1cc(-c2nc3cc(Cl)c(Cl)cc3[nH]2)ccc1OCC(=O)N=Nc1c(O)[nH]c2ccc(Cl)cc12`, for which the growth is 89% (inactive). With `CNC(=O)c1ccccc1Nc1nc(Nc2cc(OC)c(OC)c(OC)c2)ncc1Br` the figure was -17.6% (active); with `C=C(C)[C@@H]1CC[C@]2(C(N)=O)CC[C@]3(C)[C@H](CC[C@@H]4[C@@]5(C)CC[C@H](OCCC#N)C(C)(C)[C@@H]5CC[C@]43C)[C@@H]12`, 75.8% (inactive); with `N#C/C(=C\C=C\c1ccc(-c2cc(Cl)ccc2Cl)o1)c1nc2ccccc2s1`, 68.2% (inactive). Take `COc1ccc(/C=C/C(c2cc(OC)c(OC)c(OC)c2)n2ccnc2)cc1O` (stereo not given): the growth is 59.9% (inactive). `Cc1ccc2nc(/C(C#N)=C(/CCCO)NC(Cc3ccccc3)C(=O)OCc3ccccc3)[nH]c(=O)c2c1` (stereo not given): the growth is 112% (inactive). With `N#C/C(=C\c1ccc(-c2cccc(C(F)(F)F)c2)o1)c1ccccc1` the figure was 68.7% (inactive). Take `O=C(NC1CC(F)C1)c1cc2cccnc2n1-c1ccc(Cl)c(Cl)c1` (stereo not given): the growth is 69.7% (inactive).

As to `CCNC(=O)Oc1ccc(/C(=C(/CC)Cc2ccccc2)c2ccc(OCCN3CCCC3)cc2)cc1`, the growth is 83.5% (inactive). In the case of `COc1cc(C2C(C(=O)OCc3ccccc3)=C(C)NC(C)=C2C(=O)OCc2ccccc2)cc(OC)c1OC`, the growth was 18.5% (inactive). With `CN(Cc1cc(Br)cc(Br)c1O)Cc1cc(Br)cc(Br)c1O`, the growth is 23.4% (inactive). As for `Cc1c2cccnc2c(C)c2c1c1cc(CO)ccc1n2C`, the growth was 17.9% (inactive). As for `S=c1[nH]c(=S)c2c(-c3ccccc3)c(-c3ccccc3)oc2[nH]1`, the growth was 81.6% (inactive). With `CCC1S/C(=N\N=C(\C)c2cc3cc(Cl)ccc3o2)N(c2ccccc2)C1=O` (stereo not given) the figure was 145% (inactive); with `CCN(CC)Cc1cc(Nc2ccnc3cc(Cl)ccc23)ccc1O`, 87.1% (inactive); with `CCOC(=O)C(Cc1ccc(OC)cc1)C(=O)OCC`, 46.7% (inactive). With `CC1(C)CC[C@]2(C(=O)N[C@H](CO)Cc3ccccc3)CC[C@]3(C)C(=CC[C@@H]4[C@@]5(C)CCCNC(C)(C)[C@@H]5CC[C@]43C)[C@@H]2C1` the figure was 66.5% (inactive).
